Compound activity from PubChem.
The list is not random: actives were taken first. Their share in the collection is about 3.6%.
KDM4E inh = JMJD2E (human) inhibition | 230,000 compounds, 1.6% hits | AID 2147 | JMJD2E catalytic domain, FDH-coupled NADH fluorescence (FDH is formaldehyde dehydrogenase) | Potency, µM (doses to about 57.1 µM), for inactives: top-dose activity change, negative = inhibition, hits mostly inhibitors; active means well fitted inhibition curve with a large enough effect, not every such curve was filed as active; inconclusive means small, poorly fitted or top-dose-only effect, or another doubt; inactive means no such curve, though single readings can be large or run the other way;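 further: 0% = wells with enzyme and -100% = buffer wells without enzyme; nearly all actives have a fitted effect of over 50% in size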
Target sequence (B2RXH2 1-337 limits assumed): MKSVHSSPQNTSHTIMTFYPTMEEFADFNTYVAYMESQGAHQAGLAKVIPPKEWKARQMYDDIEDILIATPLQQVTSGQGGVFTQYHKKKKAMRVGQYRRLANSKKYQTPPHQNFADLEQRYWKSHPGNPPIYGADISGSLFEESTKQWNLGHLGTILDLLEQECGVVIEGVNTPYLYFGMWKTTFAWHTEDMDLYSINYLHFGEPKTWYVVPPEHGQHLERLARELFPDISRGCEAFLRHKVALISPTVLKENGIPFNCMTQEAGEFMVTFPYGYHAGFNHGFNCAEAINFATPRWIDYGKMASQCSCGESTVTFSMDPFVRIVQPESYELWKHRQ
IMPase Li cell = cell-permeable IMPase inhibitors with lithium potentiation; Potency, µM (doses to about 59.4 µM), for the others: at the top dose activity, negative = IMPase inhibition, usual class: inhibitors; AID 1457; 210,000 compounds, 0.35% hits; CHO-M1 cells, IP1 TR-FRET (IP-One), carbachol + lithium;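 further: IP1 builds up when IMPase is blocked and the TR-FRET signal falls; plate controls were basal vehicle for no effect and high inhibitor control for full effect; nearly all actives have a fitted effect of over 50% in size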
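CHO cells stably expressing M1 receptor (2000/well) were cultured 16–30 h, then exposed to compounds with a small lithium addition for 30 min at 37C. IP1 was measured by TR-FRET competition; AC50 from Hill fits.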
Sfp inh = blocks B. subtilis Sfp PPTase activity; AID 1490; 310,000 compounds, 3.5% hits; Biochemical Sfp PPTase activity, qHTS; Q9F4F7; Potency, µM, inactives show largest response in the series, negative = inhibition, usual class: inhibitors;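 further: the enzyme is Sfp with the accession as filed and its product quenches rhodamine fluorescence; 0% = enzyme reaction without inhibitor and -100% = no enzyme wells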
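Fluorescence-quenching assay: 15 nM Sfp-PPTase preincubated 15 min at room temperature with compound, then 5 uM rhodamine-CoA and 12.5 uM BHQ-2-labelled YbbR peptide added. Fluorescence (ex 525/em 598 nm) read at start and after 30 min; difference gives rate.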
NPSR antag = antagonists of human neuropeptide S receptor cAMP signaling; Q6W5P4; CHO-NPSR cells, cAMP TR-FRET, antagonist mode; Potency, µM (top dose mostly 38.3 µM), without a hit: at the highest dose activity change, negative = inhibition, most hits filed as inhibitors; 220,000 compounds, 1% hits; AID 1461; further: on the % scale 0 is the no-effect control and ±100 the full control effect; nearly all actives have a fitted effect of over 50% in size
Target sequence (Q6W5P4 whole entry, looked up): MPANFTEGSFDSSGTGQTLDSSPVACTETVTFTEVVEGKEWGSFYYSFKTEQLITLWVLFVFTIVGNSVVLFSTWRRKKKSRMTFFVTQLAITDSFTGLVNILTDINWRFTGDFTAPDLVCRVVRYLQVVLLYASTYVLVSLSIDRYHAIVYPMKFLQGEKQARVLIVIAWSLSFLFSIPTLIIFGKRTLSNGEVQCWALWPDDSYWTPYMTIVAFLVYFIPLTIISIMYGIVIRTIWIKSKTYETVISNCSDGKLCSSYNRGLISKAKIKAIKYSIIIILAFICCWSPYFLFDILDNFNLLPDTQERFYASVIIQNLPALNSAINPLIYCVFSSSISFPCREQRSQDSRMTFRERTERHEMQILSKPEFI
KAT2A inh = GCN5L2 (KAT2A) acetyltransferase inhibition. Potency, µM (top dose mostly 58.9 µM), without a hit: at the top dose activity change, negative = inhibition, most hits filed as inhibitors. 390,000 compounds, 0.21% hits. Q92830. GCN5L2 HAT assay, ThioGlo1 CoA-SH fluorescence; further: on the % scale 0 is the no-effect control and ±100 the full control effect
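Enzyme at 20nM final was mixed with library compounds for 15 min at room temperature. Peptide H3(1-25) at 75uM, acetyl-CoA at 70uM and ThioGlo1 at 50uM were then added. Plates were read immediately and after 20 min (Ex340nm/Em540nm).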
Epigenetic reg = derepresses silenced GFP reporter in murine cells; murine LDR cells, GFP reporter derepression, 30 h; Potency, µM (highest dose often 53.9 µM), for inactives: at the top dose GFP activation, actives largely listed as activators; 280,000 compounds, 0.2% hits; AID 1865; further: % of control where 0% means no effect; nearly all actives have a fitted effect of over 60% in size
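GFP-positive cell count by laser-scanning cytometry (objects 20–120 um) after 30 h, 37 C compound exposure of murine LDR cells; reporter is CMV-GFP integrated at a silenced locus, inducible by HDAC or DNMT inhibitors.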
Active calls of the source: *; ? = inconclusive; . = no result shown; ! = a repeat was not active; [ ] = another dose, or the depositor's remark. Unless noted, the call rests on the fitted dose curve; in most records, active means well fitted curve in the direction sought with a large enough effect; inconclusive means small, poorly fitted or top-dose-only effect, or another doubt; inactive means no such curve, though single readings can be large; an effect the other way counts as inactive or inconclusive. Potency means the concentration at half of the fitted maximal effect.

SMILES	KDM4E inh	IMPase Li cell	Sfp inh	NPSR antag	KAT2A inh	Epigenetic reg
O=C(NCC1CC1)c1ccc(Nc2nc3ccc(Br)cc3[nH]2)cc1	?	2%[38.3 µM]	32µM*	-18%[46.1 µM]	-26%	-2%
COc1ccc(OC2C=CC(C#Cc3ccc(C(C)(C)C)cc3)OC2CO)cc1 (stereo unspecified)	.	.	15%	.	.	2%[10.1 µM]
Cc1ccccc1C(=O)NCCCn1ccnc1	.	.	13%	.	-13%	.
Oc1ccc(N2CCN(Cc3c(-c4ccccc4)nc4ccccn34)CC2)cc1	.	.	25µM*	.	-9%	.
Cc1cn2c(=O)c3ccccc3nc2n2c(=O)c3ccccc3nc12	-2%	5%	-3%	.	.	0%
CC(=O)c1ccc(NC(=S)Nc2ccc3cn[nH]c3c2)cc1	?	-3%	32µM*	-1%	2%	0%
CC[C@H](C)[C@H](NC(=O)[C@H](CO)NC(=O)[C@H](CC(C)C)NC(=O)[C@H](CO)NC(=O)[C@@H]1CCCN1C(=O)[C@H](CC(N)=O)NC(=O)[C@@H](N)CC(=O)O)C(=O)N[C@@H](CC(=O)O)C(=O)N[C@@H](CC(C)C)C(=O)N[C@H](C(=O)N[C@@H](Cc1ccccc1)C(=O)N[C@@H](Cc1cnc[nH]1)C(=O)N[C@@H](CC(C)C)C(=O)N[C@@H](CC(C)C)C(=O)N[C@@H](CCCNC(=N)N)C(=O)N[C@H](C(=O)N[C@@H](CC(C)C)C(=O)N[C@@H](CC(C)C)C(=O)N[C@@H](CCC(=O)O)C(=O)N[C@@H](CC(C)C)C(=O)N[C@@H](C)C(=O)N[C@@H](CCCNC(=N)N)C(=O)N[C@H](C(=O)N[C@@H](CCC(N)=O)C(=O)N[C@@H](CO)C(=O)N[C@@H](CCC(N)=O)C(=O)N[C@@H](CCCNC(=N)N)C(=O)N[C@@H](CCC(=O)O)C(=O)N[C@@H](CCCNC(=N)N)C(=O)N[C@@H](C)C(=O)N[C@@H](CCC(=O)O)C(=O)N[C@@H](CCC(N)=O)C(=O)N[C@@H](CC(N)=O)C(=O)N[C@@H](CCCNC(=N)N)C(=O)N[C@H](C(=O)N[C@H](C(=O)N[C@@H](Cc1ccccc1)C(=O)N[C@@H](CC(=O)O)C(=O)N[C@@H](CO)C(=O)N[C@H](C(N)=O)C(C)C)[C@@H](C)CC)[C@@H](C)CC)[C@@H](C)O)[C@@H](C)O)[C@@H](C)O	.	.	-1%	.	-9%	.
COc1c(O)c(O)cc2c1oc1c3ccccc3oc(=O)c21	16µM*	-3%	?	.	.	?
COC(=O)C(NS(=O)(=O)CCl)C(C)C (stereo unspecified)	.	.	10%	.	.	.
CC1(C)Cc2c(C#N)c(N)sc(=S)c2CO1	?	?	45µM*	2%[46.1 µM]	-29%	0%
CCOC(=O)C[C@@H](C(=O)OCC)[C@@H]1CCCCC1=O	.	.	-10%	.	.	-2%[10.1 µM]
CCCCCCCCCCCCCCOc1ccc(C(=O)O)o1	.	.	2%	.	7.1µM*	.
NS(=O)(=O)c1ccc(NC(=O)CN2CCN(c3ccc(F)cc3)CC2)cc1	.	.	.	.	4%	7%
Nc1cnn([C@@H]2O[C@H](CO)[C@@H](O)[C@H]2O)c(=O)n1	.	-9%	.	.	.	.
COCCNC(=O)C1(C(F)(F)F)C/C(=C/CCO)CCCO1 (stereo unspecified)	.	.	15%	.	.	.
CC(=O)c1sc2nc(-c3cccs3)cc(C(F)(F)F)c2c1N	?	-21%[38.3 µM]	8%	10%[46.1 µM]	-5%	16µM*
CC1(C)Cc2ccccc2C(=O)N1	-8%	-13%[38.3 µM]	11%	4%[46.1 µM]	-2%	0%
Cc1cccc(C)c1OCC(=O)NC1CC1	.	.	50µM*	.	-2%	.
Fc1ccccc1CSc1nnc(-c2cnccn2)n1Cc1ccco1	7%	11%	3%	-16%[46.1 µM]	-4%	-1%
Fc1cccc(CNc2ncnc3ccc(-c4ccoc4)cc23)c1	.	.	.	.	-14%	.
CCN(CC)C(=O)CSc1nc2c(sc(=S)n2-c2ccccc2)c(=O)n1-c1ccc(OC)cc1OC	.	.	22µM*	.	0%	.
CCOC(=O)C1=C(N)N2C(=O)CSC2=C(C(=O)OC)C1	?	.	56µM*	-8%[46.1 µM]	1%	0%
COCCCNC(=O)/C=C/c1ccc(Cl)cc1Cl	3%	3%[38.3 µM]	5%	6%[46.1 µM]	-2%	0%
CC(C)(C)NC(=O)C(c1ccncc1)N(C(=O)Cn1nnc(-c2ccc(F)cc2)n1)c1ccc(F)cc1 (stereo unspecified)	3%	10%	-2%	-48%	-2%	4%
CCc1nnc(NC(=O)c2nc(S(=O)(=O)Cc3cccc(C)c3)ncc2Cl)s1	.	.	56µM*	.	-5%	-5%
SMILES	KDM4E inh	IMPase Li cell	Sfp inh	NPSR antag	KAT2A inh	Epigenetic reg
CNC(=O)c1c(C)[nH]c(=S)c(C#N)c1-c1ccco1	32µM*	.	8.9µM*	-2%[7.67 µM]	-16%	0%
O=C(c1cc(-c2ccco2)nc2ccccc12)N1CCCC(C(F)(F)F)C1 (stereo unspecified)	.	.	.	.	-25%	.
CC(C)N1CCc2c(sc(NC(=S)NC(=O)c3ccccc3)c2C#N)C1	-5%	0%	40µM*	-3%[46.1 µM]	36%	0%
CCSC[C@H](NC(=O)[C@H](C)NC(=O)[C@@H](N)Cc1ccc(O)cc1)C(=O)N[C@@H](CC(=O)O)C(=O)N[C@H](C(=O)N[C@@H](C)C(=O)N[C@H](C(=O)N[C@@H](CSCC)C(=O)N[C@H](C(=O)N[C@H](C(=O)N[C@@H](Cc1cnc[nH]1)C(=O)N[C@@H](CCCNC(=N)N)C(=O)N[C@@H](CC(C)C)C(=O)N[C@@H](C)C(=O)NCC(=O)N[C@@H](CC(C)C)C(=O)N[C@@H](CC(C)C)C(=O)N[C@@H](CO)C(=O)N[C@@H](CCCNC(=N)N)C(=O)N[C@@H](CO)C(=O)NCC(=O)NCC(=O)N[C@H](C(=O)N[C@H](C(=O)N[C@@H](CCCCN)C(=O)N[C@@H](CC(N)=O)C(=O)N[C@@H](CC(N)=O)C(=O)N[C@@H](Cc1ccccc1)C(=O)N[C@H](C(=O)N1CCC[C@H]1C(=O)N[C@H](C(=O)N[C@@H](CC(N)=O)C(=O)N[C@H](C(=O)NCC(=O)N[C@@H](CO)C(=O)N[C@@H](CCCCN)C(=O)N[C@@H](C)C(=O)N[C@@H](Cc1ccccc1)C(N)=O)C(C)C)[C@@H](C)O)C(C)C)C(C)C)C(C)C)[C@@H](C)O)C(C)C)[C@@H](C)O)[C@@H](C)O	.	.	10%	.	-28%	.
COc1ccc2nc(N3CCC(C)CC3)c(C#N)cc2c1	?	20%[38.3 µM]	40µM*	-1%[46.1 µM]	-31%	?
COC(=O)c1cc(Br)c(=O)n(-c2ccccn2)c1	-5%	-11%[38.3 µM]	21%	5%[46.1 µM]	-3%	-1%
Clc1cccc(-c2nnc3sc(-c4ccc5c(c4)OCO5)nn23)c1	2%	.	32µM*	-2%[46.1 µM]	-8%	-7%
CC(C)c1nc(CN(C)C(=O)N[C@H](C(=O)N[C@@H](Cc2ccccc2)C[C@H](O)[C@H](Cc2ccccc2)NC(=O)OCc2cncs2)C(C)C)cs1	-4%	10%	4%	13µM*	28µM*!	2%
CCCc1nc2c(=O)n(C)c(=O)nc-2n(C)n1	?	11%	10%	7.9µM*	-4%	-1%
CCN(CC(=O)NC(=O)NCc1ccco1)Cc1nc2ccccc2c(=O)[nH]1	-21%	18%[38.3 µM]	50µM*	1%[46.1 µM]	-19%	-1%
O=C(CCN1CCc2ccccc2C1)c1ccc2c(c1)OCCO2	-6%	34%[38.3 µM]	45µM*	-11%[46.1 µM]	-3%	-1%
Cc1noc(C)c1CSc1nc2ccccc2c(=O)n1-c1ccc(Cl)cc1	-10%	44%[38.3 µM]	-3%	10µM*	-10%	-2%
O=C(O)CCc1ccc(-c2cccs2)n1Cc1ccco1	?	13%[38.3 µM]	25µM*	-5%[46.1 µM]	0%	0%
C=CC[C@@H]1C=C[C@@H](O/N=C2/C[C@@H](O)[C@@H](O)[C@@H]3[C@@H]4C(=O)N(CC)C(=O)[C@H]4CC[C@@H]23)[C@@H](CO)O1	.	.	19%	.	.	0%[10.1 µM]
Cc1noc(C)c1-c1ccc2ncnc(NCc3cccn3C)c2c1	.	.	-10%	.	.	.
Cc1ccc(S(=O)(=O)N2CCCCC2C(=O)NCc2ccco2)cc1 (stereo unspecified)	-1%	-2%[38.3 µM]	56µM*	-10%[46.1 µM]	0%	1%
COc1ccc2ccccc2c1/C=N/NC(=O)c1cccc(Br)c1	?	1%	12%	-40%	0%	-2%
O=C(Nc1nc(-c2ccc3ccccc3c2)cs1)C1CCN(S(=O)(=O)c2cccs2)CC1	18µM*	-3%	-12%	4%	-3%	-2%
Cc1cc(SCC(=O)NC(=O)NCc2ccco2)nc2c(C)cccc12	-23%	20%[38.3 µM]	10µM*	?	-18%	0%
